SMILES strings stand for the structures. Among all 200,000 compounds or so, about 520 (0.26%) were called active. What follows is part of a selection rich in actives, with near analogues and random picks from the rest. A number with no mark means an inactive call.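 Rule for the calls: active = tissue-nonspecific alkaline phosphatase inhibition above about 50% at 20 µM in the single-dose screen (limit read from the data); inactive = the rest.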

The inhibition is the drop in the measured response relative to a control, in per cent.

Sequence of Alkaline phosphatase, tissue-nonspecific isozyme (Homo sapiens) (P05186 whole entry, looked up): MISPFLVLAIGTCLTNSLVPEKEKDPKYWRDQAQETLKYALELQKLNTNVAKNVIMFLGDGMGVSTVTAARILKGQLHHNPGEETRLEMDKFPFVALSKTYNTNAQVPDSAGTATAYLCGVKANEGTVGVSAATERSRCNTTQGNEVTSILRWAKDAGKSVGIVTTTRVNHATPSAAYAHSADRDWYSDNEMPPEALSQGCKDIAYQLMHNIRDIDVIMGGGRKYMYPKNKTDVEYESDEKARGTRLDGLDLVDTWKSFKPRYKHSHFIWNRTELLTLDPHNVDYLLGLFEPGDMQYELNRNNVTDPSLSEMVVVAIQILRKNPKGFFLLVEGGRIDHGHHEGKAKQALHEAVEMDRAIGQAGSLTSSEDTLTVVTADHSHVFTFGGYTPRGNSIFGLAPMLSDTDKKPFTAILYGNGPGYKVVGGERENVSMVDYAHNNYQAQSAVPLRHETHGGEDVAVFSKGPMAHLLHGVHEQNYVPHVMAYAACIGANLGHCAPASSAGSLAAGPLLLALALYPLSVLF

This experiment addresses Alkaline phosphatase, tissue-nonspecific isozyme (Homo sapiens) (UniProt P05186). As to the kind of experiment: blockers of alkaline phosphatase TNAP activity – biochemical, luminescent, no phosphate acceptor, uHTS, primary screen (AID 1012).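 Note: 0% = DMSO negative control and 100% = EDTA positive control.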 Conditions: purified TNAP, CDP-star luminescence, 30 min; at 20 µM; stronger effect = higher value.
On to `CCN(c1ccccc1)S(=O)(=O)c1ccc(N)cc1`, for which the inhibition is -17.8%. The result for `CCCCC(CC(C)O)c1n[nH]c(=S)n1-c1ccccc1` (configuration not stated) reads -23.2%; that for `Cc1ccccc1CC1(CO)CCCN(C(=O)c2cc(-c3ccccc3)no2)C1` (configuration not stated), -4.5%. As for `O=C(CSc1nc(O)c(Cc2ccccc2)c(=O)[nH]1)Nc1nc2c(s1)CCCC2`, the figure is -7.1%; as for `CCc1nnc(NC(=O)c2nc3nccc(C)n3n2)s1`, -1.7%.

In the case of `CC(C)NC(=O)NCCCCCCS(C)=O` (configuration not stated), the inhibition is -6.1%. As for `CCOC(=O)C1(CCOC)CCN(Cc2ccc(C(=O)OC)cc2)CC1`, the figure is -7%; as for `O=C(CSC1=Nc2ccccc2C2=NC(CC(=O)NCc3ccco3)C(=O)N12)NCc1ccco1` (configuration not stated), -27.8%. As for `O=C(Nc1nnc(Cc2ccccc2)s1)c1cnccn1`, the figure is -2.7%; as for `COCCNC(=O)NC(=O)COC(=O)C1(c2ccc(Cl)cc2)CC1`, -9.9%; as for `Cc1[nH][nH]c(=O)c1C(c1ccc2c(c1)OCO2)c1c(C)[nH][nH]c1=O`, 45.5%. Regarding `Cn1cccc1/C=C1\SC(=O)N(CC(=O)Nc2ccc(F)cc2)C1=O`, the inhibition is -0.3%. The result for `COc1ccc(C)cc1NC(=O)NCc1ccccn1` reads -12.1%; that for `CC(C)(C)C1CCC(=NNC(=O)c2ccc(Br)o2)CC1` (configuration not stated), 4.2%; that for `COc1ccc(/C=C2\SC(=N)N(c3ccc(F)cc3)C2=O)cc1`, -8%.

`O=C(COC(=O)c1cnccn1)Nc1cccc2ccccc12`: the inhibition was -10%. The result for `Cc1ccc(C(=O)NC(=S)Nc2ccc3[nH]c(=O)[nH]c3c2)cc1C` reads -9.4%; that for `CCCc1nc(SCC(=O)Nc2ccc(S(=O)(=O)N(C)C)cc2)c2ccccc2n1`, 17.6%; that for `CN(CCc1cn[nH]c1)C(=O)CC1C(=O)NCCN1Cc1cccc(Oc2ccccc2)c1` (configuration not stated), -9.2%.

For `COc1ccc(C2=NN(c3ccccc3)C(c3cccs3)C2)cc1` (configuration not stated), the inhibition is -20.3%. As for `Cc1cc(C(=O)COc2ccccc2[N+](=O)[O-])c(C)n1-c1cccc(S(=O)(=O)N2CCOCC2)c1`, the figure is -9.7%; as for `CCS(=O)(=O)n1nc(-c2ccccc2)nc1SCc1ccccc1`, 61.1% (active); as for `CCn1c(SCc2ccccc2)nc2c(c1=O)SCC2`, -14%. The result for `COc1ccc(-c2noc(CN(C)S(=O)(=O)c3ccc(C)cc3)n2)cc1` reads -8.5%; that for `CCOC(=O)C1=C(C)NC(=S)NC1c1cccs1` (configuration not stated), -12.7%. Consider `Cc1ccccc1OCCOc1ccc([N+](=O)[O-])cc1/C=N/n1cnnc1`, for which the inhibition is -2.8%. As for `CN(C)C(CNC(=O)c1ccc(S(=O)(=O)NCc2ccco2)cc1)c1ccccc1` (configuration not stated), the figure is 7.7%; as for `COc1ccccc1Cn1c(C)nnc1-c1cnn(C)c1N`, -14%.

Regarding `CCC(=O)Nc1cc(C(F)(F)F)ccc1N1CCCC1`, the inhibition is -1.6%.

Take `C#CCOCCOCCOCCNc1nc(N2CCN(C(=O)[C@H](CCC(=O)O)n3cc(C(N)CO)nn3)CC2)nc(N2CCN(C(=O)[C@H](Cc3ccc(O)cc3)n3cc(C(N)[C@H](C)CC)nn3)CC2)n1` (some centres not stated): the inhibition is -7.8%. For `CCCC(c1nnnn1C(C)(C)C)N1CCN(Cc2ccccc2)CC1` (configuration not stated), the inhibition was -1.2%. The result for `O=C(CSc1nnc(-c2ccncc2)n1-c1ccc(Cl)cc1)Nc1ccc(C(=O)O)cc1` reads 0.2%.

The record behind these values is PubChem BioAssay AID1012 (Sanford-Burnham Center for Chemical Genomics, 2008).
